Laboratory results published in PubChem BioAssay.

Each molecule was assayed against Voltage-gated potassium channel subunit beta-2 (Rattus norvegicus) (UniProt P62483) (assay: enhancers of rat Kvbeta2 NADPH turnover – biochemical, NADPH fluorescence, primary screen (AID 623;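 also: fluorescence intensity change per second fitted from 20 to 320 s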)). Conditions: Recombinant KvBeta, NADPH fluorescence decrease slope, 10 min; at 10 µM; stronger effect = lower value;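 active = NADPH fluorescence slope more negative than the mean of all samples by about 3 SD, 99.7% confidence; inactive = the rest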.
Sequence of Voltage-gated potassium channel subunit beta-2 (Rattus norvegicus) (P62483 whole entry, looked up): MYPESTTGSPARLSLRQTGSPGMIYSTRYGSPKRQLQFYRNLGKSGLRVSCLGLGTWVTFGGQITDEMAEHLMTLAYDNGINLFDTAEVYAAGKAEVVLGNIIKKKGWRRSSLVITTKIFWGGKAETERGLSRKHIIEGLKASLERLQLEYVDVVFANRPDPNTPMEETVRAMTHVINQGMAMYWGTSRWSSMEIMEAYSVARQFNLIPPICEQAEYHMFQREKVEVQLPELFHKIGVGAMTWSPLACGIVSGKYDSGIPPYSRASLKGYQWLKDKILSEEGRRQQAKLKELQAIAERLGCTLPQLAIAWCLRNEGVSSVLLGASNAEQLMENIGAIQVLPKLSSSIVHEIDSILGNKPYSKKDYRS

NADPH fluorescence slope, inactive:
NC(=O)c1ccsc1NC(=O)COC(=O)Cc1ccsc1 -4.6e-05
CCCc1ccccc1OCCNC(C)=O -3.9e-06
O=C(O)C1CCCCC1C(=O)Nc1ccccn1 (stereo unspecified) -5e-05
O=C(c1cccc2c1C(=O)N(Cc1cccnc1)C2)N1CCN(c2ccccc2)CC1 -6e-05
CCCCCCn1c(CN2CCCC(C)C2)nc2c1c(=O)n(C)c(=O)n2C (stereo unspecified) -4.7e-05
Cc1nnc(SCCCn2c(N3CCCCC3)nc3c2c(=O)[nH]c(=O)n3C)s1 -1.1e-05
Cc1cc(NC(=O)Cc2c(F)cccc2Cl)no1 -2.5e-05
Cc1cc(C(=O)COC(=O)c2n[nH]c3ccccc23)c(C)n1C -1.8e-05
COc1ccc(NC(=O)CSc2ccccn2)cc1OC -1.5e-05
O=C(NC1CCCCCC1)c1cc(S(=O)(=O)N2CCC3(CC2)OCCO3)ccc1F 9e-06
O=C(CN(CC1CCCO1)S(=O)(=O)c1ccc(S(=O)(=O)NC2CC2)cc1)Nc1ccccc1 (stereo unspecified) -4.7e-05
CCN(CC(=O)Nc1ccc2c(c1)CCC2)Cc1nc2ccccc2c(=O)[nH]1 -3.6e-05
O=C(Nc1ccc(-c2nc3ncccc3o2)cc1)c1ccc(Br)o1 -3.3e-06
COC(=O)Cc1cc(=O)n(-c2ccccc2)[nH]1 -1.8e-05
CN(C)c1ccc(C2C3=C(CCCC3=O)OC3=C2C(=O)CCC3)cc1 -5.2e-05
CCOC(=O)N1CCN(C(=O)CN(Cc2ccccc2)S(=O)(=O)c2ccc(OC)c(C)c2)CC1 1e-05
